Rows were chosen to be rich in hits. Some 11% of all compounds tested hit in one or more screens of this group.
L3MBTL1 inh = blocks human L3MBTL1; 230,000 compounds, 0.66% hits; Potency, µM (series often up to 57.1 µM), most hits filed as inhibitors; AlphaScreen L3MBTL1–H3K9me1 peptide binding; note: nearly all actives have a fitted effect of over 60% in size
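L3MBTL1 (50 nM) pre-complexed 30 min with biotinylated H3(1-15)K9me1 peptide (75 nM), then compounds added for 30 min at room temperature; AlphaScreen streptavidin donor/nickel chelate acceptor beads (10 ug/mL final) read after 30 min dark incubation.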
BAZ2B inh = inhibitors of human BAZ2B bromodomain; Q9UIF8; AlphaScreen BAZ2B-H3K14Ac peptide displacement; Potency, µM (titrated, usually from 114 µM), actives largely listed as inhibitors; 360,000 compounds, 4.4% hits; AID 504333; note: nearly all actives have a fitted effect of over 60% in size
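AlphaScreen displacement of biotin-H3(5-23)K14Ac peptide (50 nM final) from BAZ2B (50 nM final) in PBS pH 7.4, 0.01% Tween-20; complex preformed 30 min RT, then compounds (top 110 uM) 30 min RT, beads 20 min dark.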
JMJD2A Tudor inh = JMJD2A Tudor domain (human) inhibition. O75164. Potency, µM (highest dose often 114 µM), hits mostly inhibitors. AlphaScreen JMJD2A-Tudor / H3K4me3 peptide binding. AID 504339. 390,000 compounds, 4.4% hits; note: nearly all actives have a fitted effect of over 50% in size
G9a block = inhibitors of human histone lysine methyltransferase G9a; 350,000 compounds, 8.8% hits; Potency, µM (titrated, usually from 102 µM), usual class: inhibitors; G9a H3K9 monomethylation, AlphaScreen, 2 h; note: nearly all actives have a fitted effect of over 75% in size
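AlphaScreen read-out: biotin-H3K9 peptide (500 nM) methylation by 20 nM enzyme with 20 uM SAM, 2 h at room temperature after 15 min compound preincubation; anti-monomethyl H3K9 antibody plus donor/acceptor beads, 10 min dark.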
HP1b binding inh = inhibitors of HP1-beta chromodomain binding to methylated histone tails; P83916; AlphaScreen HP1-beta / biotin-H3K9me3 peptide binding; Potency, µM (doses to about 114 µM), actives largely listed as inhibitors; 390,000 compounds, 0.56% hits; note: nearly all actives have a fitted effect of over 70% in size
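AlphaScreen: HP1-beta (50 nM) preformed 30 min with biotin-H3(1-18)K9me3 peptide (50 nM) in PBS pH 7.4, 0.01% Tween-20. Compound added for 30 min at RT, then streptavidin donor/nickel chelate acceptor beads (10 ug/mL) for 30 min.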
Each line names hits and unclear results; the compound was inactive in the other large screens. Calls come from the whole dose curve; as a rule, active = well fitted inhibition curve with a large enough effect; inconclusive = small, poorly fitted or top-dose-only effect; inactive = no such curve, though single readings can be large or run the other way.

CCc1nnc(NS(=O)(=O)c2ccc(NC(=O)c3ccccc3C)cc2)s1	none (no result: L3MBTL1 inh, BAZ2B inh)
Nc1cc(N)cc(-c2nc3ccccc3[nH]2)c1	BAZ2B inh 45µM, JMJD2A Tudor inh inconclusive, G9a block 22µM
O=C(CSc1ccc(-c2ccccc2)nn1)N1CCN(c2ccccc2)CC1	none
COc1ccc(O)c(/C=N/NC(=O)c2c(C)nnn2-c2nonc2N)c1	BAZ2B inh inconclusive, JMJD2A Tudor inh inconclusive, G9a block 79.4µM (no result: L3MBTL1 inh)
Cc1cc2c(s1)c1cnn(Cc3c(F)ccc(F)c3F)c(=O)c1n2C	none (no result: L3MBTL1 inh, BAZ2B inh, G9a block, HP1b binding inh)
CC(C)c1ccc(N2C(=O)CSC23C(=O)N(Cc2ccccc2)c2ccccc23)cc1 (centres undefined)	G9a block inconclusive (no result: L3MBTL1 inh)
Cc1cccc(C(=O)NC(=S)Nc2ccccc2C(=O)O)c1	G9a block 45µM, HP1b binding inh inconclusive
COc1ccccc1Cn1ccn(Cc2ccc(C)cc2)c(=O)c1=O	BAZ2B inh inconclusive, JMJD2A Tudor inh inconclusive, G9a block inconclusive (no result: L3MBTL1 inh)
COC(=O)c1[nH]c(C)c(/C(O)=C2\C(=O)C(=O)N(CCN(C)C)C2c2ccc(C)o2)c1C (centres undefined)	JMJD2A Tudor inh 35µM, G9a block 40µM
CCCC(CCC(=O)Nc1cc([N+](=O)[O-])ccc1O)C(=O)O (centres undefined)	L3MBTL1 inh inconclusive, BAZ2B inh 56µM, G9a block inconclusive
Cc1cccc(C)c1NC(=O)C(=O)NCC(c1ccc2c(c1)OCO2)N1CCN(C)CC1 (centres undefined)	none (no result: L3MBTL1 inh)
Cc1cc(C(=O)NCc2cccnc2)no1	none
O=C(COc1ccccc1)N1N=C(c2cccnc2)CC1(O)C(F)(F)F (centres undefined)	G9a block 50µM
CC(=O)Nc1ccc(S(=O)(=O)Oc2cccc(/C=N/N=C3/NC(=O)C(CC(=O)O)S3)c2)cc1 (centres undefined)	BAZ2B inh 56µM, G9a block inconclusive
COC(=O)/C(=C\C(=O)c1ccccc1)Nc1ccc(OC)cc1	BAZ2B inh 40µM, JMJD2A Tudor inh 35µM, G9a block 14µM, HP1b binding inh inconclusive
CCOC(=O)C1(Cc2ccccc2C)CCCN(Cc2cn(C)nc2C)C1 (centres undefined)	none (no result: G9a block)
O=C(N/N=C/c1ccncc1)c1nn(Cc2ccccc2)c(=O)c2ccccc12	none (no result: BAZ2B inh)
CC1CC(C)CN(C(=O)c2ccc(NS(=O)(=O)c3ccc4[nH]c(=O)[nH]c4c3)cc2)C1 (centres undefined)	G9a block 50µM
COc1ccccc1C(CCN(Cc1cccs1)C(C)=O)c1ccco1 (centres undefined)	BAZ2B inh 79.4µM, G9a block 44.7µM
CC[C@@]1(C(=O)OC)N[C@H](CN(C)C(=O)c2ccc(F)cc2)[C@@H]2C(=O)N(Cc3ccccc3)C(=O)[C@@H]21	none (no result: BAZ2B inh, G9a block)
C=C(C)c1cccc(C(C)(C)NC(=O)NC2CC(C)(C)NC(C)(C)C2)c1	none
CCOC(=O)Cc1csc(SCC(=O)Nc2nccs2)n1	G9a block 50.1µM
Cc1nc(NC(=O)c2cccnc2Cl)sc1C	none (no result: L3MBTL1 inh, BAZ2B inh, G9a block)
CCOC(=O)c1ccc(NC(=O)c2cc(=O)c3ccc(C)c(C)c3o2)cc1	none (no result: L3MBTL1 inh)
N#Cc1cnc(NN)nc1	L3MBTL1 inh inconclusive, BAZ2B inh 22µM, JMJD2A Tudor inh 0.79µM, G9a block 50µM, HP1b binding inh inconclusive
O=C(O)c1ccccc1NC(=S)NC(=O)c1cccc2ccccc12	BAZ2B inh inconclusive, G9a block 50µM
Nc1ccc2nc(-c3cccc(-c4nc5ccc(N)cc5[nH]4)c3)[nH]c2c1	BAZ2B inh inconclusive, G9a block 22µM (no result: L3MBTL1 inh)
CCOC(=O)c1ccccc1NC(=O)COC(=O)CC(C)(C)CC1=NS(=O)(=O)c2ccccc2N1	none (no result: L3MBTL1 inh)
Cc1cc(N2CCCCC2)nc2ccc(NC(=O)c3ccc(Br)o3)cc12	BAZ2B inh inconclusive, JMJD2A Tudor inh inconclusive, G9a block 50.1µM, HP1b binding inh inconclusive (no result: L3MBTL1 inh)
COc1ccc(C(NC(=O)/C=C\c2ccco2)c2ccc(OC)c(OC)c2)cc1 (centres undefined)	JMJD2A Tudor inh 50µM, G9a block 25µM
CC(CCc1ccccc1)NCc1cccc2ccccc12 (centres undefined)	JMJD2A Tudor inh 25µM, G9a block inconclusive
Cc1ccc2c(c1)c1c(c(=O)n(-c3ccccc3C)c(=O)n1Cc1cccc(F)c1)n2C	none (no result: L3MBTL1 inh)
Cc1ccc(C(=O)Oc2ccc(/C=N/NC(N)=O)cc2)cc1	BAZ2B inh inconclusive, G9a block 28µM
O=C(Cn1cc(S(=O)(=O)Cc2ccc(F)cc2)c2ccccc21)NCCc1ccccc1	JMJD2A Tudor inh inconclusive (no result: L3MBTL1 inh)
Cc1nc(N)sc1N=Nc1ccc(F)cc1	JMJD2A Tudor inh inconclusive, G9a block 44.7µM, HP1b binding inh inconclusive (no result: L3MBTL1 inh)
Cc1cc(-n2c(C)nc3ccccc3c2=O)ccc1NC(=O)c1ccc(C)c([N+](=O)[O-])c1	BAZ2B inh inconclusive (no result: L3MBTL1 inh)
O=C(O)C1CCCCC1C(=O)Nc1ccc2c(c1)OCCO2 (centres undefined)	G9a block 2.5µM
Oc1c(C(Nc2nc3ccccc3s2)c2ccco2)ccc2cccnc12 (centres undefined)	BAZ2B inh 50µM, JMJD2A Tudor inh inconclusive, G9a block 25µM
O=C(NC(=S)Nc1ccccc1Br)c1ccco1	G9a block 45µM (no result: L3MBTL1 inh)
COCCNC(=O)C(C)OC(=O)C1=Cc2ccccc2OC1 (centres undefined)	none (no result: G9a block)
Cc1ccc(Cl)cc1N1CCN(C(c2ccc(F)cc2)c2nnc(-c3ccccc3)o2)CC1 (centres undefined)	JMJD2A Tudor inh inconclusive, G9a block inconclusive (no result: L3MBTL1 inh)
CCNc1ccc(C(=O)OCC(=O)N(Cc2ccccc2)C(C)(C)C)cc1[N+](=O)[O-]	G9a block 89µM
Cc1sc2ncnc(Sc3ccccc3C(=O)O)c2c1C	none (no result: L3MBTL1 inh)
Cc1ccc(C2C=C(c3ccccc3)Nc3nc(NS(=O)(=O)c4ccc(C)cc4)nn32)cc1 (centres undefined)	none (no result: L3MBTL1 inh)
CC(=O)C1=C(O)C(=O)N(CCCCCC(=O)O)C1c1ccc(N(C)C)cc1 (centres undefined)	BAZ2B inh 79µM, JMJD2A Tudor inh 32µM, G9a block inconclusive (no result: L3MBTL1 inh)
Cc1cc2ccccn2c1C(=O)c1ccc(Cl)c([N+](=O)[O-])c1	BAZ2B inh 11µM, JMJD2A Tudor inh inconclusive, HP1b binding inh inconclusive
COc1ccccc1NC(=O)CSc1nc(N)c(C#N)cc1C#N	BAZ2B inh inconclusive, G9a block 50µM
CCn1c(SCC(=O)c2ccc(C)cc2)nnc1-c1ccoc1C	G9a block 50µM
COc1ccccc1-c1noc(-c2ccc(NC(C)C)c([N+](=O)[O-])c2)n1	BAZ2B inh inconclusive (no result: L3MBTL1 inh)
CCOC(=O)Cc1csc(NC(=O)CCSc2ccccc2)n1	G9a block 50.1µM

Compound activity (PubChem BioAssay)
